In PubChem BioAssay (NCI):
This is part of a sample that, as a whole, favours compounds with a hit. Of some 83,000 tested, about 20% had one in any assay.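 Cell lines were cultured in 96-well plates, exposed to a single compound concentration, and assessed for percent growth 48 hours later.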 The source made the active and inactive calls. How the source made its calls: active means growth percent below 10; inactive means the rest.

system: SF-539 CNS; assay: NCI-60 one-dose screen, 48 h (100 = growth as untreated, 0 = no growth, -100 = all killed); conditions: 10 µM unless noted

Row | SMILES | growth
1 | Cc1ccc(Cn2cc(COc3ccc4c5ccnc(C)c5n(CCCc5ccccc5)c4c3)nn2)cc1 | 89.9% (inactive)
2 | O=C(Nc1ccc(-n2ccc3c(NC(=O)c4ccccc4)ncnc32)cc1)Nc1ccc(Cl)c(C(F)(F)F)c1 | 13.5% (inactive)
3 | CCCCOc1c(N)cc(Cl)cc1C(=O)OCCN(CC)CC | 104% (inactive)
4 | CC(Cl)(CCl)CS(=O)(=O)c1ccc(Cl)cc1 (stereo not drawn) | 107% (inactive)
5 | CCc1c(C)c2cc3c(c(C)c2oc1=O)OCC(=O)N3 | 67.8% (inactive)
6 | Cc1ccc(NC(=O)CN2CCOCC2)cc1Cl | 98.7% (inactive)
7 | CC1(C)CC(=O)C2=C(C1)OC1=C(C(=O)CC(C)(C)C1)C2c1ccc(OCc2cn(-c3ccc(F)cc3F)nn2)cc1 | 99.8% (inactive)
8 | COc1cccc(-c2nc3sccn3c2-c2ccnc(NCCNC(=O)Nc3cccc(C(F)(F)F)c3)n2)c1 | 77.9% (inactive)
9 | CN(C)c1ccc(/C=N/N=C(N)N)cc1 | 90.9% (inactive)

system: UACC-257 melanoma; assay: as above; conditions: 10 µM unless noted

Row | SMILES | growth
10 | COc1ccc(C(=O)NC(=O)Nc2ccc3c(c2)NC(=O)/C3=C\c2[nH]c(C)c(CCC(=O)O)c2C)c(F)c1 | 14.1% (inactive)
11 | Cn1c(I)c(C#C[Si](C)(C)C)c(=O)[nH]c1=O | -36.5% (active)
12 | COC(=O)c1oc2c(C(C)=O)c(OCCCN(C)C)ccc2c1C | 106% (inactive)
13 | CC(C)NCC(O)COc1ccc(CC(N)=O)cc1 (stereo not drawn) | 104% (inactive)
14 | O=C(NCCNc1nccc(-c2c(-c3cccc(O)c3)nc3sccn23)n1)Nc1cccc(C(F)(F)F)c1 | 25.3% (inactive)
15 | CNCCCOc1c(Br)cc(CCNC(=O)/C(Cc2ccc(OC)c(Br)c2)=N/O)cc1Br | 4.02% (active)
16 | COc1cccc(-c2nc3sccn3c2-c2ccnc(NCCNC(=O)c3ccccc3)n2)c1 | 69.7% (inactive)
17 | O=C(N/N=C1\SCC(=O)N1c1ccccc1)c1cc(-c2cc3ccccc3o2)nn1-c1ccccc1 | 107% (inactive)
18 | Cc1ccc2c(c1)Nc1ccc(C)cc1C2(C)C | 110% (inactive)
19 | COc1cc(NC(C)CCCN2C(=O)c3ccccc3C2=O)c2nccc(C)c2c1OC (stereo not drawn) | 106% (inactive)
20 | NCC(=O)NS(=O)(=O)OC[C@H]1O[C@@H](n2cnc3c(N)ncnc32)[C@H](O)[C@@H]1O | 27.4% (inactive)
21 | CCN(CC)CC(=O)Nc1c(C)cccc1C | 108% (inactive)
22 | Nc1ncnc2c1c(-c1ccc(Oc3ccccc3)cc1)nn2C[C@@H]1SSC[C@H]1O | 36.8% (inactive)
23 | COc1cc(/C=C\c2cc(/C=C\c3ccc(O)c(OC)c3)n(C(=O)CNc3ccccc3OC)n2)ccc1O | 85.5% (inactive)
24 | O=C1OC(N(Cc2ccc(Cl)cc2)c2ccccc2)c2ccccc21 (stereo not drawn) | 105% (inactive)
25 | CN(C)CC/C=C1\c2ccccc2Sc2ccc(Cl)cc21 | -54.4% (active)
26 | O=C(Nc1cccc(-n2ccc3c(NC(=O)c4ccccc4)nccc32)c1)Nc1cc(C(F)(F)F)cc(C(F)(F)F)c1 | 25.2% (inactive)
27 | CCCCC(=O)Nc1nc2ccc(SCCC)cc2s1 | 66.8% (inactive)
28 | CCN(CC)c1ccc(C2CC(c3cc(OC)c(OC)c(OC)c3)=NN2)cc1 (stereo not drawn) | 30.8% (inactive)
29 | c1ccc2nc(Cn3cc[n+](Cc4ccc5ccccc5n4)c3)ccc2c1 | 21.9% (inactive)

Row | SMILES | growth
30 | Clc1ccc(OCc2nc(-c3ccccc3)n[nH]2)c(Cl)c1 | 97.8% (inactive)
31 | CC(C)CNCC(=O)Nc1ccc(Cc2ccc(NC(=O)CNCC(C)C)cc2)cc1 | 62.6% (inactive)
32 | O=C(O)c1ccc(-n2cc(/C=N/Nc3ccc(F)cc3)c(-c3cccc(C(F)(F)F)c3)n2)cc1 | 91.2% (inactive)
33 | CCCCCCCCCCCCCCCCCCNCc1ccc(Cl)cc1 | 38.9% (inactive)
34 | COc1ccc(CCNC=O)cc1OC | 108% (inactive)
35 | O=C(COc1ccc(Cl)cc1Cl)N1N=C(c2ccc(Cl)cc2Cl)CC1(O)c1cc(F)c(Cl)cc1Cl (stereo not drawn) | 99% (inactive)
36 | Cc1nccc2c3ccc(OCc4cn(Cc5ccc(Br)cc5)nn4)cc3n(CCCc3ccccc3)c12 | 99.3% (inactive)
37 | COc1ccc(-c2c(C#N)cnc(N)c2-c2nc3cc(C)c(C)cc3[nH]2)cc1 | 70% (inactive)
38 | O=c1c2ccccc2[nH]n1Cc1ccc2c(c1)OCO2 | 97% (inactive)
39 | COc1cc(Nc2ncccc2C(=O)Nc2nc3ccc(F)cc3s2)cc(OC)c1OC | 86.4% (inactive)
40 | Cc1ccc(Cn2cc(COc3ccc4c5ccnc(C)c5n(CCCc5ccccc5)c4c3)nn2)cc1 | 109% (inactive)
41 | O=C(Nc1ccc(-n2ccc3c(NC(=O)c4ccccc4)ncnc32)cc1)Nc1ccc(Cl)c(C(F)(F)F)c1 | 7.73% (active)
42 | CCCCOc1c(N)cc(Cl)cc1C(=O)OCCN(CC)CC | 78.3% (inactive)
43 | CC(Cl)(CCl)CS(=O)(=O)c1ccc(Cl)cc1 (stereo not drawn) | 86.7% (inactive)
44 | CCc1c(C)c2cc3c(c(C)c2oc1=O)OCC(=O)N3 | 84.3% (inactive)
45 | Cc1ccc(NC(=O)CN2CCOCC2)cc1Cl | 88.1% (inactive)
46 | CC1(C)CC(=O)C2=C(C1)OC1=C(C(=O)CC(C)(C)C1)C2c1ccc(OCc2cn(-c3ccc(F)cc3F)nn2)cc1 | 83.3% (inactive)
47 | COc1cccc(-c2nc3sccn3c2-c2ccnc(NCCNC(=O)Nc3cccc(C(F)(F)F)c3)n2)c1 | 69.5% (inactive)
48 | CN(C)c1ccc(/C=N/N=C(N)N)cc1 | 72.4% (inactive)
